This note sets out measurements from PubChem BioAssay (NCI).

SMILES strings stand for the structures. Compounds without any hit were thinned out: in the full panel of roughly 83,000, 20% have a hit.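 Negative percent growth values reflect cell death: -40 means 40% of the cells present at the start died, and -100 means all died.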 A number with no mark means an inactive call. The source made the active and inactive calls. How the source made its calls: active means growth percent below 10; inactive means the rest.

Some test systems named below: BT-549 breast; MDA-MB-435 melanoma; SW-620 colon; HCT-116 colon; KM12 colon; MCF7 breast; HCC-2998 colon.
What all share (assay): NCI-60 one-dose screen, 48 h (100 = growth as untreated, 0 = no growth, -100 = all killed)
Settings in all cases: 10 µM unless noted

Regarding `C=C(C)[C@@H]1CC[C@]2(CNCCO)CC[C@]3(C)[C@H](CC[C@@H]4[C@@]5(C)CCC(N)[C@@](C)(CO)[C@@H]5CC[C@]43C)[C@@H]12` (stereo partly drawn), the growth in the assay with BT-549 breast was 68.6%; in the assay with MDA-MB-435 melanoma, -75.7% (active); in the assay with SW-620 colon it was -60.2% (active); with HCT-116 colon it was -90.2% (active); in the assay with KM12 colon it was -2.9% (active).
Take `CCCCCCN(CCCCCC)CC(O)c1cccc2ccc(Cl)cc12` (stereo not drawn): the growth with BT-549 breast was 99.2%; in the assay with SW-620 colon it was 35.7%; in the assay on MCF7 breast, 56.5%; with HCT-116 colon it was 16.7%; in the assay on HCC-2998 colon, 13.1%; in the assay on KM12 colon, 44.5%.
Take `O=C(O)c1ccccc1C(=O)Nc1ccc(Cl)cc1`: the growth in the assay on MDA-MB-435 melanoma was 85.7%; in the assay with SW-620 colon it was 93%; in the assay on MCF7 breast, 103%; in the assay with HCT-116 colon, 96.3%; with HCC-2998 colon it was 92.6%; with KM12 colon it was 85.8%.
As for `CCOC(=O)c1nnn(C(Cc2ccccc2Cl)C(=O)OCC)c1C` (stereo not drawn), the growth in the assay with BT-549 breast is 107%; with MDA-MB-435 melanoma, 105%; in the assay on SW-620 colon it was 98%; in the assay with MCF7 breast, 104%; with HCC-2998 colon, 109%; in the assay with KM12 colon, 102%.
Take `COc1ccc(Nc2ncc(Br)c(NCCCNC(=O)C3CCC3)n2)cc1`: the growth in the assay with BT-549 breast was -33.9% (active); with MDA-MB-435 melanoma it was 53.8%; in the assay with SW-620 colon, 29.1%; in the assay with HCT-116 colon, 5.88% (active); in the assay on HCC-2998 colon it was 42.4%; in the assay on KM12 colon, 15.2%.
As to `C=C1C(=O)O[C@H]2[C@H]1CC/C(Cn1cc(CNCCc3c[nH]c4ccccc34)nn1)=C\CC[C@@]1(C)O[C@@H]21`, the growth in the assay with BT-549 breast was 90.6%; in the assay with MDA-MB-435 melanoma, 97%; with SW-620 colon, 46.1%; with HCT-116 colon, 64.8%; in the assay with HCC-2998 colon, 97.1%; in the assay on KM12 colon, 98%.
`Fc1ccc(Nc2nc3nonc3nc2Nc2ccc(F)cc2)cc1`: the growth with MDA-MB-435 melanoma is 5.74% (active); in the assay on SW-620 colon, 9.46% (active); in the assay on MCF7 breast it was 3.66% (active); with KM12 colon, 3.91% (active).
`O=C(O)C1C[C@](O)(c2ccc(F)cc2)[C@@H](c2ccc(F)cc2)O1` (stereo partly drawn): the growth is 71% in the assay on BT-549 breast; 116% in the assay on SW-620 colon; 97.5% with MCF7 breast; 115% with HCC-2998 colon; 131% with KM12 colon.
`COc1ccc(/C=C(\C#N)n2nnc3cc(F)c(F)cc32)c(OC)c1OC`: the growth in the assay on BT-549 breast is 70.9%; in the assay on MDA-MB-435 melanoma it was 45.7%; in the assay on SW-620 colon, 62%; with HCT-116 colon it was 52.9%; with HCC-2998 colon it was 114%; in the assay on KM12 colon, 67.8%.
For the compound `Cc1csc(NC(=O)c2sc3nc(-c4cccs4)ccc3c2N)n1`, the growth in the assay on MDA-MB-435 melanoma is 108%; in the assay with SW-620 colon it was 99.4%; with MCF7 breast, 71.3%; with HCC-2998 colon it was 114%; with KM12 colon, 92.9%.
As for `Nc1c(C(=O)c2ccc(Cl)s2)sc2nc3c(cc12)CCCC3`, the growth with MDA-MB-435 melanoma is 119%; in the assay with SW-620 colon it was 106%; in the assay with MCF7 breast it was 41.3%; in the assay on HCT-116 colon, 105%; in the assay on HCC-2998 colon, 111%; with KM12 colon, 96.6%.
As for `Cc1nc(C)c(-c2nn3c(-c4cccc(F)c4)nnc3s2)s1`, the growth in the assay on MDA-MB-435 melanoma is 95.2%; in the assay on SW-620 colon it was 96.8%; in the assay on MCF7 breast, 99.8%; in the assay with HCC-2998 colon it was 105%; in the assay on KM12 colon, 99%.
As to `CN1CCN(C(=O)[C@]23CCC(C)(C)C[C@@H]2C2=CC[C@@H]4[C@@]5(C)Cc6c([nH]c7ccccc67)C(C)(C)[C@@H]5CC[C@@]4(C)[C@]2(C)CC3)CC1`, the growth in the assay on BT-549 breast is 97%; in the assay on MDA-MB-435 melanoma it was 84.6%; with MCF7 breast, 69.9%; with HCT-116 colon it was 70.7%; with HCC-2998 colon, 99.4%; in the assay with KM12 colon, 76.3%.
As for `C=C(C)[C@@H]1CC[C@]2(C(=O)NCC(=O)O)CC[C@]3(C)[C@H](CC[C@@H]4[C@@]5(C)Cc6c([nH]c7ccccc67)C(C)(C)[C@@H]5CC[C@]43C)[C@@H]12`, the growth with BT-549 breast was 65.7%; in the assay on MDA-MB-435 melanoma, 87.1%; with SW-620 colon it was 85%; in the assay on HCT-116 colon, 77.4%; in the assay on HCC-2998 colon, 98.4%; with KM12 colon it was 88.1%.
On to `CC[C@@H](C[C@H](CCO)c1ccccc1)c1cc2ccccc2o1`, for which the growth in the assay with BT-549 breast is 97.7%; in the assay on MDA-MB-435 melanoma it was 102%; in the assay with MCF7 breast, 117%; with HCT-116 colon, 76.6%; in the assay on HCC-2998 colon it was 109%; in the assay with KM12 colon, 88.7%.
Take `CCc1nc2ccccc2[nH]1`: the growth is 113% in the assay with MDA-MB-435 melanoma; 104% with SW-620 colon; 88.7% in the assay on MCF7 breast; 102% in the assay on HCT-116 colon; 110% with HCC-2998 colon; 113% in the assay on KM12 colon.
`COc1ccc(Oc2nc(Nc3ccc(N4CCCCC4)nc3)ncc2NC(=O)c2cc(OC)cc(OC)c2)cc1`: the growth in the assay on BT-549 breast is 56.5%; in the assay with MDA-MB-435 melanoma it was -30.6% (active); with SW-620 colon, 30.6%; in the assay on HCT-116 colon it was 18.8%; with HCC-2998 colon, 65.8%; with KM12 colon, 20.2%.
Turning to `COc1ccc(OC)c(Nc2nc3nonc3nc2Nc2cccc(Br)c2)c1`, the growth with MDA-MB-435 melanoma was 14.9%; in the assay on SW-620 colon, 11.7%; in the assay on MCF7 breast, 5.95% (active); in the assay with HCT-116 colon it was 10.9%; in the assay with HCC-2998 colon, 25%; in the assay on KM12 colon, 7.96% (active).
Take `Cn1c(NCCc2ccc(O)c(O)c2)nc2c1c(=O)n(Cc1ccc(Cl)cc1)c(=O)n2C`: the growth with BT-549 breast was 71.6%; with MDA-MB-435 melanoma it was 76.3%; in the assay with MCF7 breast, 75.3%; in the assay with HCT-116 colon, 71.4%; in the assay with HCC-2998 colon, 89.3%; with KM12 colon, 79.6%.
